HIV RNase H inh-1: inhibitors of HIV-1 reverse transcriptase RNase H. AID 565. inhibition, % at 10 µM. 1.9% of 65,000 active. RT-RNase H RNA/DNA duplex cleavage, fluorescence; in the data active = inhibition above about 50%
HIV RNase H inh-2: confirmation of HIV-1 reverse transcriptase RNase H inhibitors | inhibition, % at 10 µM | shares compounds with HIV RNase H inh-1 | Recombinant RT RNase H, fluorescent RNA/DNA duplex cleavage | 39% of 1,000 active; in the data active = inhibition above about 48%
* hit, by the source's call; ? = inconclusive. This excerpt belongs to a sample that is enriched for hits.

SMILES	HIV RNase H inh-1	others
Cc1nc(-c2cccc(S(=O)(=O)N3CC(C)OC(C)C3)c2)cs1 (configuration not stated)	-11
O=S(=O)(c1ccccc1)n1ccc2ccccc21	-112
Cc1cccc(-c2nsc(SCC(=O)N3CCCC3)n2)c1	79*	HIV RNase H inh-2=34
COc1ccc(NC(=O)CN(C)S(=O)(=O)c2ccc3c(c2)OCCO3)c2ncccc12	-1
COc1cc(-c2nnc(SCC(=O)c3ccc(C)cc3)o2)cc(OC)c1OC	-7
CCOC(=O)C1C(=O)NC(N2CCN(Cc3ccccc3)CC2)=NC1c1ccco1 (configuration not stated)	0
Cc1[nH]c2ccc(-c3nnc(SCC(=O)c4ccc(F)cc4)o3)cc2c1C	79*	HIV RNase H inh-2=?
O=C(Nc1ccon1)c1cccc(S(=O)(=O)N2CCCC2)c1	2
O=C1CCc2cc(S(=O)(=O)N3CCC(C(=O)NC4CCCc5ccccc54)CC3)ccc2N1 (configuration not stated)	-7
COc1ccc(S(=O)(=O)NCc2ccncc2)cc1OC	-8
Brc1ccc2[nH]c3nc(SCCN4CCOCC4)nnc3c2c1	3
CCOCCn1c(CN(Cc2ccccc2)Cc2ccccc2)nc2c1c(=O)n(C)c(=O)n2C	1
CCC1CCCCN1C(=O)CSc1nnc(CNC(=O)COc2ccc(Cl)cc2)o1 (configuration not stated)	-4
Cc1ccccc1Nc1nnc(SCC(=O)NC(=O)NCc2ccco2)s1	67*	HIV RNase H inh-2=20
O=C(c1ccco1)N(Cc1cc2ccccc2[nH]c1=O)C1CCCCC1	0
CC1(C)CC2(CCO1)OC(=O)CC2C(=O)NCc1ccccc1 (configuration not stated)	-8
CCOC(=O)c1cn(CC(=O)Nc2ccc3c(c2)OCCO3)nn1	-6
Cc1ccccc1Cc1c(C)nc2c(C(=O)NCc3ccco3)cnn2c1C	-51
O=c1c2[nH]c3ccccc3c2ncn1CCN1CCCCC1	78*	HIV RNase H inh-2=37
COc1ccc(CC(=O)Nc2nc3ccccc3s2)cc1S(=O)(=O)N1CCOCC1	-23
c1ccc(Cc2nnc3sc(-c4ccc5c(c4)OCO5)nn23)cc1	85*	HIV RNase H inh-2=49
CCCOc1ccc(C2C(C#N)=C(N)Oc3nc[nH]c(=O)c32)cc1OC (configuration not stated)	-10
COc1cc(-c2nn3c(C4CCCCC4)nnc3s2)cc(OC)c1OC	75*	HIV RNase H inh-2=29
CCCCN(CC)S(=O)(=O)c1ccc(C(=O)Nc2nnc(-c3cccs3)o2)cc1	74*	HIV RNase H inh-2=?
CCOC(=O)COc1ccc2c(c1)C(=O)CC1(CCN(C(C)=O)CC1)O2	-9
SMILES	HIV RNase H inh-1	others
Cc1cc(NS(=O)(=O)c2ccccc2)c(C)c(Cl)c1O	80*	HIV RNase H inh-2=-6
Cc1ccc(-n2c(SCC(=O)Nc3ccc4c(c3)OCO4)nnc2-c2cccs2)cc1	65*	HIV RNase H inh-2=29
CCOc1cc(C)c(C(C)C)cc1S(=O)(=O)NCc1ccccn1	-1
Cc1ccc(NC2c3ncccc3C(=O)N2c2ccccc2C)cc1C (configuration not stated)	56*	HIV RNase H inh-2=11
COc1ccc(-c2cc(C(F)(F)F)n3nc(C(=O)NCc4ccco4)cc3n2)cc1	-5
O=C1C=C(NCc2ccco2)C2(CCCCC2)O1	-5
CC(C)C1CC(O)(C2(O)CCCCC2)ON1 (configuration not stated)	1
COc1ccc(OCCCSc2ncccn2)cc1	-10
COC(=O)c1ccc(CC(=O)c2c(C)cc(O)cc2O)o1	-11
Cc1cccn2c(=O)c3cc(C(=O)NCCCN4CCCC4=O)n(C)c3nc12	-11
O=C(Cn1ncc2c1-c1ccccc1OC2)N1CCN(Cc2ccc3c(c2)OCO3)CC1	-17
O=C(CSc1nnc(-c2ccccc2Br)o1)N1CCN(C(=O)c2ccco2)CC1	2
Cc1cc2oc(=O)cc(CN3CCC(C)CC3)c2c(C)c1Cl	-7
COC(=O)c1ccc(Oc2nc3ccccc3n3c(C)nnc23)cc1	-7
COC(=O)c1cc(NC2c3ncccc3C(=O)N2Cc2ccccc2)cc(C(=O)OC)c1 (configuration not stated)	-6
C=CCn1c(N)cc(=O)nc1SCC(=O)N1CCN(c2ccc(F)cc2)CC1	-2
C#CC(CO)N(CCN(Cc1ccccc1)C(C#C)CO)Cc1ccccc1 (configuration not stated)	-10
Cc1cc(-n2c(C)cc(C(=O)CSc3ccc4c(c3)OCCO4)c2C)no1	1
O=C(CCN1C(=O)CSC1=O)Nc1ccccc1	2
COc1ccccc1-n1c(CNC(=O)c2ccco2)nnc1SCC(=O)Nc1ccc(F)cc1	-12
CCn1c(O)c(/C=N/n2cnnc2)sc1=S	61*	HIV RNase H inh-2=0
COc1ccc(-c2cn3c(C)c(C(=O)NCc4ccc5c(c4)OCO5)sc3n2)cc1	7
c1ccc(Cc2nnc3sc(-c4ccncc4)nn23)cc1	93*	HIV RNase H inh-2=66*
Cc1ccccc1-c1nc(Cc2ccccc2)no1	-58
CCSc1ccccc1C(=O)Nc1cc(C)on1	-4
SMILES	HIV RNase H inh-1	others
CCOC(=O)c1c(C)[nH]c(C(=O)OCC(=O)N2c3ccccc3CC2C)c1C (configuration not stated)	-4
Cc1ccc2cc3cc(C(=O)NCc4ccc5c(c4)OCO5)oc3nc2c1	33
CCOC(=O)C1=C(c2ccccc2)N2CCN=C2S1	-50
COCCOc1ccc(C(F)(F)F)cc1NC(=O)COC(=O)c1c(C)noc1C	-4
O=C(CCn1c(=O)oc2ccccc21)Nc1ccc2c(c1)OCCO2	-13
CCCCNC(=O)c1sc(=S)n2c1[nH]c(=O)c1ccccc12	11
CCCOc1ccc(N2CC(C(=O)Nc3ccccc3F)CC2=O)cc1 (configuration not stated)	0
Cc1ccc(C(=O)CC(C(=O)O)n2cccn2)cc1 (configuration not stated)	-1
CNC(=O)Nc1ccccc1NC(=O)NC	-4
COCCCn1c(-c2ccco2)nc2ccccc2c1=O	-24
CCCCN(C)C(=O)c1coc(=O)c2ccccc12	-6
CCN1CCN(c2nc(C)nc3c2sc(=S)n3C)CC1	90*	HIV RNase H inh-2=65*
CCc1c(C(=O)O)[nH]c2ccc(Br)cc12	-7
Cc1cc(C)c(NC2=NCC(=O)N2C2CCCCC2)c(C)c1	-57
O=C(CSc1nc2cc(S(=O)(=O)N3CCOCC3)ccc2o1)NC1CCCc2ccccc21 (configuration not stated)	85*	HIV RNase H inh-2=?
CCCCn1c(SCC(=O)N2CCN(c3ccccc3)CC2)nc2ccsc2c1=O	-10
Cc1ccc(S(=O)(=O)N2CCN(C(=O)CSc3nc4ccccc4o3)C2)cc1	-21
CCCOc1ccc(N2C(=O)CC(N(O)c3ccccc3)C2=O)cc1 (configuration not stated)	-11
CCCC(=O)Nc1ccc(N2CCN(CC)CC2)c(Cl)c1	81*	HIV RNase H inh-2=7
CC1(C(=O)NCc2cccnc2)CCC(=O)N1Cc1cccs1 (configuration not stated)	-12
O=C(N1CCOCC1)N1CCN(S(=O)(=O)N2CCOCC2)CC1	1
Nc1ccc(-c2nc3ccc(-c4nc5ccccc5o4)cc3[nH]2)cc1	73*	HIV RNase H inh-2=40
O=C1NC(c2ccco2)Nc2sc3c(c21)CCN(Cc1ccccc1)C3 (configuration not stated)	-1
CCOC(=O)c1sc2nc(N3CCOCC3)c3c(c2c1N)CCCC3	-3
Cc1ccc2cc(CCNC(=O)c3ccco3)c(=O)[nH]c2c1	2
FC(F)(F)C(F)(F)C(F)(F)c1nnc2ccc(N3CCOCC3)nn12	-1
